# Experimental data taken from paper PMC4336329 (PLoS ONE, 2015).
# The whole screen tested about 310,000 compounds, of which about 14,000 (4.5%) showed an effect of 50% or more. The effect is printed as a negative number. What follows is part of a selection rich in strong results, with near analogues and random picks from the rest.
# Molecular target: human ether-à-go-go-related gene (hERG) potassium channel (human, UniProt Q12809)
# Test: primary screen, population patch clamp on CHO cells stably expressing hERG; higher = less effect of the substance
# 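Also: peak tail current of the secondary pulse compared with the same well before compound.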
# Sequence of human ether-à-go-go-related gene (hERG) potassium channel (Q12809 whole entry, looked up): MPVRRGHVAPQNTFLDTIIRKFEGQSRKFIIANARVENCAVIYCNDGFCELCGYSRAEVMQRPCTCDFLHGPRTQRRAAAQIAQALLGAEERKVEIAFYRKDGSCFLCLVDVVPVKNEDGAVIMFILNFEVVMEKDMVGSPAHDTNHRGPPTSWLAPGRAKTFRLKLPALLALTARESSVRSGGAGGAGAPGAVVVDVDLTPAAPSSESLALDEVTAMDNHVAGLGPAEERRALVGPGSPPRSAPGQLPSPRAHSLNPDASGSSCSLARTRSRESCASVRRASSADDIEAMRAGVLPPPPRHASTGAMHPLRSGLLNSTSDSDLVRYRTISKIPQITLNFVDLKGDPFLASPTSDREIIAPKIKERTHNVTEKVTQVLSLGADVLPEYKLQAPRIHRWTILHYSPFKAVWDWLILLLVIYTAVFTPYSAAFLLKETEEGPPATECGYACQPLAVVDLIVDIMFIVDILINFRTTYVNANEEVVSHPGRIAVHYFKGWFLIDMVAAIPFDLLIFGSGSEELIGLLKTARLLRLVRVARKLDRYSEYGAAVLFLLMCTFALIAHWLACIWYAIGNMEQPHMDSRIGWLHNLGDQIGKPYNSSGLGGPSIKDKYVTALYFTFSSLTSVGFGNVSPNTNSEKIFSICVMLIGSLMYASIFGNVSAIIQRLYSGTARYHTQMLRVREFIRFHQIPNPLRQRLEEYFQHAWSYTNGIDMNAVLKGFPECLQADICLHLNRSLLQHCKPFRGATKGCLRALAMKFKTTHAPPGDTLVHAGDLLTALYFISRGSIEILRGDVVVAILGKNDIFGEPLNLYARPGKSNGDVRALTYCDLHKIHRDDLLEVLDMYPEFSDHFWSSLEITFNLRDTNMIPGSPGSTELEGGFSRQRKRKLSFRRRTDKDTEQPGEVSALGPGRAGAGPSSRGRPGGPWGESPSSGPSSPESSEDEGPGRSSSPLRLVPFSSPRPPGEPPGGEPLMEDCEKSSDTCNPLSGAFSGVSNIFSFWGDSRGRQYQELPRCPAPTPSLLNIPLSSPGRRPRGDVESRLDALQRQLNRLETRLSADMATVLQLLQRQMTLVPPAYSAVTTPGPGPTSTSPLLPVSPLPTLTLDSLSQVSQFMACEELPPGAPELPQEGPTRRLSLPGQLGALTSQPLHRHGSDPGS
row,Compound,"hERG current change (%, negative = inhibition) at 10uM [%]"
1,COC(=O)c1ccc(CSc2nnc3c(n2)[nH]c2ccccc23)cc1,-23.1
2,CN1CCN(C(=O)c2ccccc2N(Cc2ccccc2)S(=O)(=O)c2ccccc2)CC1,-8.4
3,Cc1ccc(N2CCN(CCc3nc4cc(NS(C)(=O)=O)ccc4n3C)CC2)cc1,-59.8
4,CCc1cc2c(CN3CCN(Cc4ccccc4)CC3)cc(=O)oc2cc1O,-35.5
5,Cc1cccc(OCC(O)CN2C(C)(C)CC(O)CC2(C)C)c1C (centres unmarked),-51.3
6,COc1ccccc1NC(=O)C1CCN(S(=O)(=O)c2cccs2)CC1,-7.13
7,Cc1occc1-c1nnc(SCC(=O)Nc2ccccc2)n1C(C)c1ccccc1 (centres unmarked),-37.6
8,CCC(C)Sc1nc2c(c(=O)[nH]c(=O)n2C)n1C (centres unmarked),-4.04
9,CCN(CC)c1ccc(/C=C2\SC(N)=NC2=O)cc1,7.42
10,COc1ccc(CNC(=O)c2cc(-c3ccc(OC)c(OC)c3)on2)cc1,6.84
11,CCN1CCN(C(=O)CCN2C(=O)c3ccccc3C2=O)CC1,-1.77
12,CCOC(=O)C(NC(C)=O)(Nc1ccc(F)cc1)C(F)(F)F (centres unmarked),-3.72
13,COCCNC(=O)CN1C(=O)COc2ccc(S(=O)(=O)N3CCCCCC3)cc21,20.3
14,Cc1c(C)c2cc(Cl)c(OCC(=O)NCCCn3ccnc3)cc2oc1=O,-2.59
15,O=C(CN1CCN(S(=O)(=O)c2ccc(Br)cc2)CC1)N/N=C/c1ccccc1C(=O)O,14.2
16,CC(=O)NCCC(=O)N1CCCC(N(C)CCc2ccccc2)C1 (centres unmarked),-26.7
17,CCOc1ccc(C(=O)Nc2ccc3nc(N4CCN(CC)CC4)cc(C)c3c2)cc1,-23
18,CCC1(c2ccc(C)cc2)NC(=O)N(CC(=O)Nc2cccc(S(=O)(=O)N3CCCC3)c2)C1=O (centres unmarked),0.0785
19,NC(=O)c1ccc(NC(=O)COC(=O)CNC(=O)c2sc3ccccc3c2Cl)cc1,-12.8
20,CCN1CCN(C(=O)N2CCOCC2)CC1,15.5
21,CC1CN(Cc2cn(C)nc2-c2ccc(Oc3ccccc3)cc2)CCN1C (centres unmarked),-57.2
22,O=C(CCCc1nc2ccccc2s1)N1CCN(c2ccccc2F)CC1,-31.3

row,Compound,"hERG current change (%, negative = inhibition) at 10uM [%]"
1,CCOC(=O)c1c(O)c2ccccc2oc1=O,-18.7
2,Cc1cc(NC(=O)CCC(=O)N(CCc2ccccc2)C(C(=O)NC2CCCC2)c2ccco2)no1 (centres unmarked),-66.1
3,CC1(C)CC2CC(C)(CN2C(=O)COC(=O)c2cccc(O)c2)C1 (centres unmarked),6.76
4,O=C(c1ccc2c(c1)OCO2)N1CCC2(CC1)OCCO2,-10.6
5,COc1ccccc1NC(=O)C1=C(C)Nc2nc(CCCO)nn2C1c1ccc2c(c1)OCO2 (centres unmarked),7.42
6,CCNC(=O)C12CCC(C)(c3nc4cc(C)c(C)cc4nc31)C2(C)C (centres unmarked),33.5
7,O=C(C[n+]1ccc2ccccc2c1)c1cccc2ccccc12.[Br-],-72.8
8,COc1cccc(/C=N/NC(=O)CC2C(=O)NN=C2C)c1OC (centres unmarked),2.5
9,COc1ccccc1CN1CC(C(=O)N2CCOCC2)CCC1=O (centres unmarked),-14.6
10,CC(=O)N1N=C(c2cccs2)CC1c1ccc(C)o1 (centres unmarked),7.07
11,COc1ccc(NC(=O)CN(c2ccc([N+](=O)[O-])cc2)S(=O)(=O)c2ccccc2)cc1,-10.3
12,O=C(Nc1cccc(Cl)c1)N(CCCN1CCOCC1)Cc1ccccc1F,-64.5
13,Cc1ccc(NC(=O)CSCC(=O)N2CCN(Cc3ccc4c(c3)OCO4)CC2)cc1,-25.9
14,CCOC(=O)C1(Cc2ccc(OC)cc2)CCN(C(=O)CCn2cccn2)CC1,-7.25
15,O=C(Nc1nccs1)C1CCCN1/C=C/C(=O)C(F)(F)F (centres unmarked),13.9
16,COc1ccccc1/C=N/NC(=O)c1ccc2c(c1)OCO2,7.71
17,Cc1ccsc1C(=O)NNC(=O)c1csc(N2CCOCC2)n1,12.7
18,Cc1ccc(NC(=O)CSc2nnc(Cc3ccccc3)c(=O)[nH]2)c(C)c1,-51.4
19,Cc1cccc(NC(=O)C2NC(=O)CC2c2ccccc2)c1C (centres unmarked),1.2
20,CCc1ccccc1NC(=O)CSc1nc2ccccc2nc1N1CCOCC1,-15.1
21,Cl.FC(F)(F)c1ccc2c(c1)N(CCCN1CCN(CCCl)CC1)c1ccccc1S2,-8.34
22,CC(/C=C/c1ccco1)=N\NC(=O)c1cc(C)[nH]n1,5.55
